Source: PubChem (National Center for Advancing Translational Sciences (NCATS))
This is a sample that favours compounds with a hit; in the whole collection about 10% have one here.
Pf growth 48h: P. falciparum growth inhibition at 48 hours (one generation); P. falciparum luciferase growth in erythrocytes, 48 h; Potency, µM (series often up to 28.7 µM), for inactives: top-dose activity change, negative = inhibition, hits mostly inhibitors; hit rate 5.9% among 310,000; note: % is set by controls: 0 for no effect and ±100 for the full control effect
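Here the parasites carry a stable luciferase gene and grow inside erythrocytes in Albumax-based RPMI medium with compound for one erythrocytic cycle. Activity is scored as loss of luminescent signal.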
NS1 inh: influenza NS1 inhibition | Potency, µM (titrated, usually from 46.1 µM), for inactives: at the top dose activity, positive = more growth | hit rate 0.4% among 270,000 | AID 2326; calls by dose curve; note: actives are rising curves; nearly all actives have a fitted effect of over 50% in size
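Read-out: OD600 growth recovery of NS1-expressing budding yeast. Cells grown overnight at 30C in -URA glucose medium, washed, resuspended and diluted 1:100 in 2% galactose assay medium, pH 6.0. Same strain lacking NS1 served as positive control.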
Pf growth 96h: P. falciparum growth inhibition at 96 hours; P. falciparum luciferase reporter growth, 96 h; Potency, µM (top dose mostly 28.7 µM), inactives show at the top dose activity change, negative = inhibition, hits mostly inhibitors; hit rate 6.9% among 320,000; note: % is set by controls: 0 for no effect and ±100 for the full control effect
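Delayed-death screen, second-generation endpoint: infected erythrocytes, 2% hematocrit, 0.05% parasitemia final; 96 hours at 37 C, 5% CO2; luciferase detection reagent; luminescence decrease equals reduced growth.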
SARS PLP yeast: SARS-CoV PLP inhibition in yeast; S. cerevisiae expressing SARS-CoV PLpro, growth rescue; Potency, µM (doses to about 32.9 µM), for the others: at the highest dose activity, positive = growth rescue, hits mostly activators; hit rate 0.19% among 330,000; AID 485353; calls by dose curve; note: 0% is about no effect; nearly all actives have a fitted effect of over 55% in size
* hit, by the source's call; ? = inconclusive; . = no result shown; ! = a repeat was not active. Unless noted, calls come from the whole dose curve; as a rule, active = well fitted inhibition curve with a large enough effect; inconclusive = small, poorly fitted or top-dose-only effect, or another doubt; inactive = no such curve, though single readings can be large or run the other way. Potency is the fitted concentration of half-maximal effect.

SMILES	Pf growth 48h	NS1 inh	Pf growth 96h	SARS PLP yeast
CCCCNC(=O)C1CCC(CNS(=O)(=O)c2cccc3nsnc23)CC1 (stereo not drawn)	-11.4%	0.2%	-0.5%	5.6%
CC1CN(S(=O)(=O)c2cccc(C(=O)NCc3ccco3)c2)CC(C)O1 (stereo not drawn)	-1.3%	.	?	-1.5%
CCC(NC(=O)c1ccc2nc(Cc3ccc(OC)cc3)oc2c1)c1ccncc1 (stereo not drawn)	-18.3%	-1.4%	?	0.2%
CCOc1ccc(-c2nnn(CC(=O)NCc3ccc(C)cc3)n2)cc1	0.8%	.	7.38µM*	-4.6%
O=C(CNC(=O)C1CCCCC1)OCC(=O)c1ccc(Br)cc1	6.8%	10.2%	6.6%	2.1%
COc1ccc2c(c1OC)C(=O)OC2C1c2cc3c(cc2CCN1C)OCO3 (stereo not drawn)	12.7%	-6.2%	11.7µM*	0.4%
COc1ccccc1NS(=O)(=O)c1cc(NC(=O)C(C)C)ccc1N1CCCCC1	-19.6%	.	?	-1.8%
COc1ccc(NC(=O)C(=O)NNC(=O)c2cccs2)cc1	22.7%	-6.9%	3.7µM*	-29.5%
CCC(CO)Nc1nc2ccc(Cl)cc2c2ccccc12 (stereo not drawn)	-48.0%	-5.6%	?	2.5%
CCOc1ccc(S(=O)(=O)N2CCCCC2)cc1NC(=O)C1COc2ccccc2O1 (stereo not drawn)	6.57µM*	.	?	-3.1%
Cc1ccc(-c2nc(C(=O)NCCCN(C)C)cc3c2[nH]c2ccccc23)cc1	6.57µM*	-0.1%	9.28µM*	-2.6%
O=C(NCCc1nccs1)C1CCC(=O)N(CCc2ccc(Cl)cc2)C1 (stereo not drawn)	-1.6%	17.8%	-11.5%	5.1%
COc1cccc(CN2C(=O)C3CCCN3c3ccc(S(=O)(=O)N4CCOCC4)cc32)c1 (stereo not drawn)	1.04µM*	8.0%	1.17µM*	0.6%
CCC(C)(C)NC(=O)C(c1ccc(OC)cc1)N(Cc1ccc(OC)cc1)C(=O)CCC(=O)Nc1cc(C)on1 (stereo not drawn)	?	5.4%	3.0%	-2.8%
CCN(CC)C(=O)c1ccc(-c2nnc(Nc3ccc(C(=O)N(C)C)cc3)c3ccccc23)cc1	5.86µM*	-20.6%	7.6%	-9.4%
CCOC(=O)c1sc(=S)n(-c2cc(OC)ccc2OC)c1N	-7.6%	-85.3%	9.28µM*	-30.9%
COc1ccc(NC(=O)c2cc(C3CC3)nc3c2cnn3C(C)C)cc1OC	?	.	14.7µM*	-3.4%
Cc1cc(C)c2nc(N(CCCN(C)C)C(=O)c3ccc4c(c3)CCCC4)sc2c1	7.38µM*	.	?	4.3%
O=C(NCc1nc2ccccc2[nH]1)C1=C[C@H](c2csc3ccccc23)C[C@H](OCc2ccc(CO)cc2)O1	11.7µM*	?	14.7µM*	4.5%
CC(C)Oc1ccccc1C1(c2ccccc2)NC(=O)NC1=O (stereo not drawn)	14.6%	8.2%	?	1.4%
COc1ccccc1NS(=O)(=O)c1cc(NC(=O)c2cccs2)ccc1N1CCCC1	?	29.0%	?	-5.7%
COc1cc(CNCc2cc(OC)ccc2OC)cc(OC)c1	?	9.4%	?	6.1%
O=C(c1ccccc1)N1CCN(C(=O)c2nn3c(C(F)(F)F)cc(-c4ccco4)nc3c2Br)CC1	10.4µM*	2.5%	0.0%	-0.1%
O=S(=O)(c1ccc2c(c1)nc(COc1ccc(Cl)cc1)n2CC1CCCO1)N1CCOCC1 (stereo not drawn)	?	9.1%	11.7µM*	-7.7%
CCOc1ccc(-n2c(SC(C)C)nc3c(c2=O)SCC3)cc1	8.28µM*	0.1%	151.1%	7.3%
SMILES	Pf growth 48h	NS1 inh	Pf growth 96h	SARS PLP yeast
COc1ccc(CNC(=O)CN(Cc2ccc(OC)cc2)C(=O)CCC(=O)Nc2ccccn2)cc1	7.9%	-4.8%	104.5%	0.3%
O=S(=O)(c1ccc(Cl)c(C(F)(F)F)c1)N1CCN(CC(O)COc2ccccc2F)CC1 (stereo not drawn)	?	-13.2%	?	-2.7%
COc1cccc2c3c(c(C)nc12)CCN3c1ccccc1	?	-2.8%	?	-2.5%
CC(C)(C)OC(=O)N1CCC(Cc2cc(-c3cccnc3)no2)(C(=O)O)CC1	24.5%	.	74.9%	-11.8%
Cc1cccc(-c2nc3c(c(SCC(=O)N4CCOCC4)n2)COC(C)(C)C3)c1	?	2.0%	11.7µM*	2.9%
COc1cc(C(=O)NCC(c2cccs2)N2CCc3ccccc32)cc(OC)c1OC (stereo not drawn)	?	.	56.5%	-1.9%
COC(=O)c1ccc(CSC2=NC[C@@H]3[C@@H]4C(=O)N(C)C(=O)[C@@H]4[C@](Cc4ccccc4)(C(=O)OC)N23)cc1	.	.	.	-4.1%
CSc1nc2c(c(=O)n1-c1ccc(C)cc1)SCC2	9.28µM*	-4.8%	-3.7%	-0.2%
Cc1ccc2nc(SCC3CCCCO3)[nH]c2c1 (stereo not drawn)	-2.0%	-2.1%	16.1%	-0.1%
Cc1ccc(C(=O)CN(C(=O)c2ccc(Cl)c(Cl)c2)N2C(=O)C3C4C=CC(C4)C3C2=O)cc1 (stereo not drawn)	?	19.2%	7.6%	-25.4%
O=C(O)c1c2c(nc3ccccc13)CCCCC2	0.3%	13.9%	?	19.2%
O=C(Nc1cccc(Cl)c1Cl)C1CC(=O)N(c2ccc(Br)cc2)C1 (stereo not drawn)	0.0%	7.8%	10.4µM*	17.8%
CCC(N)Cc1c[nH]c2ccccc12 (stereo not drawn)	4.9%	5.5%	0.675µM*!	4.2%
CCCCC(=O)Nc1nc(C)c(-c2csc(Nc3cc(Cl)ccc3OC)n2)s1	8.28µM*	?	4.65µM*	-3.8%
COc1cc2c(cc1OC)C1O[C@](CCCCN3C(=O)c4ccccc4C3=O)(C2)OC2=C1C(=O)CC(C)(C)C2	0.239µM*	-6.2%	?	?
Cc1ccc(C(=O)N/C(=C\c2ccc(-c3ccc(Cl)cc3)o2)C(=O)NCCCN(C)C)cc1	10.4µM*	.	9.28µM*	-0.5%
COc1ccc(OC)c(CNC(=O)C2CCN(S(=O)(=O)N3CCCC3)CC2)c1	33.7%	-8.5%	?	-9.4%
CS(=O)(=O)c1nc2ccccc2n1Cc1ccccc1	-15.0%	-12.9%	-4.6%	1.3%
CC(OC(=O)[C@@H]1CCCN1C(=O)c1cccs1)C(=O)Nc1cccc([N+](=O)[O-])c1 (stereo partly drawn)	.	.	.	-17.0%
CCOC(=O)c1c(NC(=O)c2ccco2)sc2c1CCCC2	9.3%	6.7%	.	5.5%
COc1cc(CN/C(C)=C(\C#N)C(N)=O)cc(OC)c1OC	21.2%	0.8%	2.08µM*	0.9%
CC1Cc2ccccc2N1C(=O)c1ccnc(C(C)(C)C)c1 (stereo not drawn)	11.7µM*	-49.6%	29.7%	6.7%
O=C1C2C3C=CC(C4CC34)C2C(=O)N1/N=C/c1ccc(-c2ccc(Cl)cc2[N+](=O)[O-])o1 (stereo not drawn)	.	3.3%	16.8%	10.1%
CN1C[C@@H]2C(c3ccc(Cl)nc3)C3(c4ccc(C#N)cc4)CC2(C3)[C@H]1c1ccccc1 (stereo partly drawn)	?	-4.0%	?	0.5%
CCCC(=O)NNc1c2ccccc2nc2ccccc12	-25.7%	-10.4%	9.28µM*	-1.0%
COc1ccc(C2c3ccc(O)cc3Oc3ncn(CCN4CCOCC4)c(=N)c32)cc1OC (stereo not drawn)	?	2.5%	?	0.7%
COc1cc(-n2nnnc2SCC(=O)N2CCN(c3ccc(F)cc3)CC2)c(OC)cc1Cl	14.7µM*	-48.3%	.	3.6%
CN(c1ccc([N+](=O)[O-])cc1C(=O)Nc1ccccc1)C1CCCCC1	-19.4%	-6.1%	?	-1.3%
CCCCN1c2cc(C)c(O)cc2C(C(=O)OCC)C1C (stereo not drawn)	2.08µM*	-6.4%	45.7%	0.7%
